± gives the standard deviation of the averaged measurements.

For one test, the system named is IL-6-GFP PC-9GR. Description: cell viability (CCK-8 OD) relative to DMSO control (fraction of control); higher = more viable cells. Conditions: compound concentration: 10 uM; treatment time: 48 h. In short, it runs like this:
(§1)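 PC-9 and PC-9GR lung cancer cells carrying a lentiviral construct that overexpresses IL-6-GFP were seeded in 96-well plates at 3000 cells/well. Every compound in a purchased 510-compound library was applied at a final 10 μM for 48 h, and a parallel set of plates was kept for GFP imaging. Cell viability was read by CCK-8 absorbance, taking each well's optical density as a ratio to the vehicle control well. Two independent replicates were run.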

For the next test, the system named is IL-6-GFP PC-9. The description is as above. The following applies: compound concentration: 10 uM; treatment time: 48 h. In short, it runs like this: as §1

As for `COc1cc(/C=C/C(=O)/C=C(O)/C=C/c2ccc(O)c(OC)c2)ccc1O` [Curcumin], the cell viability worked out at 1.36 ± 0.48 in the test with IL-6-GFP PC-9GR and 0.985 ± 0.12 in the test on IL-6-GFP PC-9.
The matching figures for `CN(C(=O)c1c(O)c2ccccc2n(C)c1=O)c1ccccc1` [Roquinimex]: 0.937 ± 0.35 and 1.15 ± 0.038.
For `CC(=O)Nc1cccc(-n2c(=O)n(C3CC3)c(=O)c3c(Nc4ccc(I)cc4F)n(C)c(=O)c(C)c32)c1`, in that order: 1.04 ± 0.14 and 0.791 ± 0.31.
Consider `CC(=O)OCC(CCn1cnc2cnc(N)nc21)COC(C)=O` [Famciclovir], for which the cell viability in the test on IL-6-GFP PC-9GR was 1.32 ± 0.15; in the test with IL-6-GFP PC-9, 1.26 ± 0.18.
The matching figures for `CC(OC1OCCN(Cc2n[nH]c(=O)[nH]2)C1c1ccc(F)cc1)c1cc(C(F)(F)F)cc(C(F)(F)F)c1` (configuration not stated) [Aprepitant]: 1.01 ± 0.071 and 0.767 ± 0.041.
For `NC(CO)(CO)CO` [Trometamol], in that order: 0.932 ± 0.18 and 1.09 ± 0.061.
The matching figures for `CCCCOc1ccc(CC(=O)NO)cc1` [Bufexamac]: 1.2 ± 0.39 and 0.928 ± 0.073.
Take `CC(=O)OC1(C(C)=O)CCC2C3C=C(C)C4=CC(=O)CCC4(C)C3CCC21C` (configuration not stated) [Megestrol Acetate]: the cell viability worked out at 1.22 ± 0.09 with IL-6-GFP PC-9GR and 1.13 ± 0.1 in the test with IL-6-GFP PC-9.
Consider `Nc1cc(C(Cl)=C(Cl)Cl)c(S(N)(=O)=O)cc1S(N)(=O)=O` [Clorsulon], for which the cell viability in the test on IL-6-GFP PC-9GR was determined as 1.21 ± 0.16; with IL-6-GFP PC-9 it was 1.08 ± 0.11.
With `O=C(O)c1ccccc1Nc1cccc(C(F)(F)F)c1` [Flufenamic acid], the results for the cell viability in the test on IL-6-GFP PC-9GR and in the test on IL-6-GFP PC-9 were 1.15 ± 0.34 and 1.14 ± 0.15, respectively.
For `CCCCC1C(=O)N(c2ccccc2)N(c2ccccc2)C1=O` [Phenylbutazone], in that order: 1.34 ± 0.094 and 1.25 ± 0.053.
With `O=NN(CCCl)C(=O)NCCCl` [Carmustine], the cell viability in the test with IL-6-GFP PC-9GR turned out to be 1.21 ± 0.32; in the test on IL-6-GFP PC-9 it was 1.26 ± 0.063.
For `CC(=O)OC1(C(C)=O)CCC2C3CC(C)C4=CC(=O)C=CC4(C)C3(F)C(O)CC21C` (configuration not stated) [Fluorometholone Acetate], in that order: 0.701 ± 0.05 and 0.947 ± 0.087.
For `O=c1c(-c2ccc(O)cc2)coc2cc(O)cc(O)c12` [Genistein], in that order: 0.975 ± 0.05 and 0.58 ± 0.32.
As for `Cc1cn(-c2cc(NC(=O)c3ccc(C)c(Nc4nccc(-c5cnccn5)n4)c3)cc(C(F)(F)F)c2)cn1` [Radotinib], the values for the cell viability with IL-6-GFP PC-9GR and in the test with IL-6-GFP PC-9 were 0.7942 ± 0.0035 and 1.1 ± 0.038, respectively.
Turning to `COc1cc(-c2coc3cc4c(c(OC)c3c2=O)OCO4)cc(OC)c1OC` [Irisflorentin], the cell viability was 0.826 ± 0.2 with IL-6-GFP PC-9GR and 1.04 ± 0.12 with IL-6-GFP PC-9.
With `C=CC1CC1(NC(=O)C1CC(Oc2ncc(OC)c3ccc(Cl)cc23)CN1C(=O)C(NC(=O)OC(C)(C)C)C(C)(C)C)C(=O)NS(=O)(=O)C1CC1` (configuration not stated) [Asunaprevir], the cell viability in the test on IL-6-GFP PC-9GR worked out at 1.24 ± 0.26; with IL-6-GFP PC-9, 1.05 ± 0.46.
The matching figures for `COc1cccc2c1C(=O)c1c(O)c3c(c(O)c1C2=O)CC(O)(C(=O)CO)CC3OC1CC(N)C(O)C(C)O1.Cl` (configuration not stated) [Doxorubicin (Adriamycin) HCl]: 0.159 ± 0.12 and 0.136 ± 0.03.
With `CCCCOc1ccc(C(=O)CCN2CCCCC2)cc1.Cl` [Dyclonine HCl], the figures for the cell viability in the test on IL-6-GFP PC-9GR and in the test with IL-6-GFP PC-9 were 1.34 ± 0.43 and 1.12 ± 0.076, respectively.
With `CN1CCC(NC(=O)Nc2ccc(C#N)cc2)CC1c1nc2ccccc2[nH]1` (configuration not stated), the cell viability in the test with IL-6-GFP PC-9GR was found to be 0.848 ± 0.016; in the test on IL-6-GFP PC-9 it was 1.21 ± 0.033.
In the case of `CCCCOC(=O)c1ccccc1Nc1cccc(C(F)(F)F)c1` [Ufenamate], the cell viability with IL-6-GFP PC-9GR amounted to 0.8299 ± 0.0043; in the test on IL-6-GFP PC-9, 0.992 ± 0.24.
In the case of `Cc1nc(NC(=O)N2CCCC2C(N)=O)sc1-c1ccnc(C(C)(C)C(F)(F)F)c1` (configuration not stated) [Alpelisib (BYL719)], the values for the cell viability in the test with IL-6-GFP PC-9GR and in the test on IL-6-GFP PC-9 were 0.983 ± 0.067 and 0.934 ± 0.11, respectively.
For `COC1CC2CCC(C)C(O)(O2)C(=O)C(=O)N2CCCCC2C(=O)OC(C(C)CC2CCC(OP(C)(C)=O)C(OC)C2)CC(=O)C(C)/C=C(\C)C(O)C(OC)C(=O)C(C)CC(C)/C=C/C=C/C=C/1C` (configuration not stated) [Ridaforolimus (Deforolimus, MK-8669)], in that order: 1.15 ± 0.22 and 0.571 ± 0.42.
On to `CC(C)(C)c1nc(-c2cccc(NS(=O)(=O)c3c(F)cccc3F)c2F)c(-c2ccnc(N)n2)s1`, for which the results for the cell viability with IL-6-GFP PC-9GR and in the test on IL-6-GFP PC-9 were 1.14 ± 0.12 and 0.77 ± 0.035, respectively.
For `N.N.O=C([O-])C1(C(=O)[O-])CCC1.[Pt+2]` [Carboplatin], in that order: 1.19 ± 0.012 and 1.12 ± 0.074.
In the case of `COC(=O)NC(C(=O)N1CCCC1c1ncc(-c2ccc(-c3ccc(-c4cnc(C5CCCN5C(=O)C(NC(=O)OC)C(C)C)[nH]4)cc3)cc2)[nH]1)C(C)C` (configuration not stated), the cell viability amounted to 1.41 ± 0.14 in the test on IL-6-GFP PC-9GR and 1.18 ± 0.11 with IL-6-GFP PC-9.
`CC(=O)OC1CCC2(C)C(CCC3(C)C2C(=O)C=C2C4C(C)C(C)CCC4(C)CCC23C)C1(C)C(=O)O` (configuration not stated): the cell viability came to 0.941 ± 0.28 in the test on IL-6-GFP PC-9GR and 1.09 ± 0.16 in the test on IL-6-GFP PC-9.
The matching figures for `CC(=O)c1c(C)c2cnc(Nc3ccc(N4CCNCC4)cn3)nc2n(C2CCCC2)c1=O.Cl`: 0.661 ± 0.17 and 0.694 ± 0.11.
As for `CC(C)=CCCC(C)(OC1OC(CO)C(O)C(O)C1O)C1CCC2(C)C1C(O)CC1C3(C)CCC(O)C(C)(C)C3C(OC3OC(CO)C(O)C(O)C3O)CC12C` (configuration not stated) [Ginsenoside Rg1], the cell viability with IL-6-GFP PC-9GR was determined as 1.16 ± 0.26; in the test with IL-6-GFP PC-9 it was 1.15 ± 0.17.
The matching figures for `O=C(O)c1cc(O)c(O)c(O)c1` [Gallic acid]: 0.792 ± 0.22 and 0.369 ± 0.14.
The matching figures for `CC1(C)OC2CC3C4CCC5=CC(=O)C=CC5(C)C4C(O)CC3(C)C2(C(=O)CO)O1` (configuration not stated) [Desonide]: 0.804 ± 0.24 and 0.683 ± 0.22.
